Test results published in PubChem BioAssay AID1851 (National Center for Advancing Translational Sciences (NCATS), 2009).
In all, about 16,000 compounds went through this assay and about 5,800 (36%) were called active. Roughly 23% stayed inconclusive and do not appear here. The list shows a part of the results. A number with no mark means an inactive call. The call rests on the fitted dose curve; in most records, active means well fitted curve in the direction sought with a large enough effect; inconclusive means small, poorly fitted or top-dose-only effect, or effect the other way; inactive means no such curve, though single readings can be large or run the other way.

Target: Cytochrome P450 2C19 (Homo sapiens) (UniProt P33261)
Assay: Cytochrome panel assay with activity outcomes
Conditions: recombinant CYP, pro-luciferin dealkylation, luminescence, p450-cyp2c19; series mostly up to 57.1 µM; activity, negative = inhibition: at the top concentration
On the % scale 0 is the no-effect control and ±100 the full control effect.

Cytochrome P450 2C19 (Homo sapiens), sequence (P33261 whole entry, looked up): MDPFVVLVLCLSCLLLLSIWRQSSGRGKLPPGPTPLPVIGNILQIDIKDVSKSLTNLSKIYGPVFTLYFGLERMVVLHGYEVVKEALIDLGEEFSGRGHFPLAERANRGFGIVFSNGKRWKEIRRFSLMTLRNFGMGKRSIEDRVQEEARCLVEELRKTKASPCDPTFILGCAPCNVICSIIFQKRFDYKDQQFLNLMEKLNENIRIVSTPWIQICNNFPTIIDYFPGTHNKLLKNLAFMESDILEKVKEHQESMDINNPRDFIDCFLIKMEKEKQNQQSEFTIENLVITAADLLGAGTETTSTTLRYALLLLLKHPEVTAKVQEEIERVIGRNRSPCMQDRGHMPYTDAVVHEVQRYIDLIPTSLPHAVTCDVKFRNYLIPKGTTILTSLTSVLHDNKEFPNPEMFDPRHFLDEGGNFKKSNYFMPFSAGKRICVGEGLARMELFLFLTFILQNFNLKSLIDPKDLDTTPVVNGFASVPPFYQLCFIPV

Structure (SMILES)	activity, negative = inhibition	AC50
Cc1ccsc1/C=N/Nc1nc(Cl)c(Cl)cc1Cl	–	7.94 µM (active)
CC(C)(C)C(=O)NC(=C(Cl)Cl)P(=O)(O)O	-39.2%	–
COc1cccc(Nc2ncc3nc(-c4cc(F)cc(F)c4)c(=O)n(CCC#N)c3n2)c1	-0.627%	–
O=C1[C@@H]2[C@@H](C(=O)N1c1ccc(OCc3ccccc3)cc1)[C@@H]1c3ccccc3[C@@H]2[n+]2ccccc21	-10.9% [at 11.4 µM]	–
Nc1nc(SCC(=O)Nc2ccccc2Sc2ccc(Cl)cc2)n[nH]1	–	0.0631 µM (active)
CS(=O)(=O)Nc1cccc(-c2nc(Nc3ccccc3)c3ccccc3n2)c1	–	10 µM (active)
Cn1c(=O)c2cc(S(=O)(=O)NCCC(=O)Nc3ccc(Cl)cc3)ccc2n(C)c1=O	-26.7%	–
COc1ccccc1-c1nccc(NCc2cccc(C)c2)n1	–	10 µM (active)
Cn1c(SC2=CS(=O)(=O)c3ccccc32)nc2ccccc21	–	17.8 µM (active)
Cc1nc(NC(=O)c2ccccc2)sc1-c1csc(Nc2cccc(Cl)c2)n1	–	0.562 µM (active)
CCn1c(CC(C)C)n[nH]c1=S	16%	–
Cc1cnc(CNc2cc(-c3cccc(C#N)c3)ncn2)cn1	-15.2%	–
Cn1cccc1C(=O)N1CCC2(CCCN(c3cccc(-c4ccccc4)c3)C2)CC1	–	10 µM (active)
N#Cc1cccc(-c2cncnc2NCc2cccnc2)c1	–	3.98 µM (active)
CCCn1nc2cc(C(=O)NC3CCCc4ccccc43)ccc2c1OCC (stereo not drawn)	–	28.2 µM (active)
Cc1ccc2nc(SCc3nnc(-c4ccccc4[N+](=O)[O-])o3)c(C#N)cc2c1	–	0.794 µM (active)
CS(=O)(=O)N1CCC2(CCN(C(c3ccccc3)c3ccccc3)CC2)CC1	-10.5%	–
CCCC(=O)N=C1SC2CS(=O)(=O)CC2N1c1ccc(CC)cc1 (stereo not drawn)	–	7.08 µM (active)
Cc1cccc(NC(=O)CCCN2C(=O)c3cccc4cccc(c34)C2=O)c1	–	14.1 µM (active)
O=C(Nc1ccccc1)N1CC[C@@]2(CCCN(C(=O)c3cnccn3)C2)C1	20.3%	–
COC(=O)c1cc(C(=O)c2ccc(Cl)cc2Cl)cn1C	–	5.62 µM (active)
CN(C)C(=C(C#N)C#N)N1CCN(c2ccc(Cl)c(Cl)c2)CC1	–	10 µM (active)
Cc1nn(Cc2c(F)c(F)c(F)c(F)c2F)c(C)c1NC(=O)c1c(-c2ccccc2)nn(-c2ccccc2)c1C	–	2.24 µM (active)
CC(C)C[C@H](NC(=O)N1CCCCCC1)C(=O)N[C@H](Cc1cn(C)c2ccccc12)C(=O)N[C@H](Cc1ccccn1)C(=O)O	-10.8%	–
Cc1c(Cl)cnc(NC(=O)COC(=O)CCS(=O)(=O)c2ccccc2)c1Cl	–	20 µM (active)
Cc1ccccc1NC(=O)CSc1nnc(-c2ccccc2)n1-c1ccccc1	–	2.24 µM (active)

Structure (SMILES)	activity, negative = inhibition	AC50
CC(C)CC(C(=O)NCC1CCCO1)N(C(=O)Cn1nnc(-c2ccc(F)cc2)n1)c1cccc(C(F)(F)F)c1 (stereo not drawn)	–	3.55 µM (active)
COc1ccc(C(=O)CCN(C)C)c2ccccc12	-37.3% [at 11.4 µM]	–
CN1CCC(=NNC(=O)CSCc2ccccc2)CC1	–	17.8 µM (active)
CC(C)Oc1ccc(CNC(=O)CC(c2ccccc2)c2cc(Cl)ccc2O)cc1 (stereo not drawn)	–	1.78 µM (active)
CO[C@H]1COC(=O)CCC[C@@H](C)[C@H](OC)COC(=O)[C@@H](C)NC(=O)C/C=C\[C@@H]1C	31.3% [at 11.4 µM]	–
O=C(NCc1ccc(F)cc1)C(c1ccncc1)N(C(=O)c1csnn1)C1CC1 (stereo not drawn)	–	3.55 µM (active)
COc1ccc2c(c1OC)C(=O)O[C@@H]2[C@H]1c2c(cc3c(c2OC)OCO3)CCN1C	–	0.158 µM (active)
O=C(c1cccc(F)c1)N1CCC2(CCN(Cc3cc(C(F)(F)F)cc(C(F)(F)F)c3)CC2)CC1	22.7%	–
COC(=O)/C=C\c1cc(O)ccc1O	–	15.8 µM (active)
O=S(=O)(O)c1cc(O)c2c(N=Cc3ccccc3O)cc(S(=O)(=O)O)cc2c1	–	1.58 µM (active)
CC1CCCC(C)N1C(=O)C1CC(c2ccc(F)cc2)=NO1 (stereo not drawn)	–	17.8 µM (active)
CC(C)CCOc1ccc(NC(=O)C2OC3OC(C)(C)OC3C3OC(C)(C)OC23)cc1 (stereo not drawn)	-23%	–
Cc1c(NC(=O)CN2CCN(c3ccccc3)CC2)c(=O)n(-c2ccccc2)n1C	-5.89%	–
COc1ccc(N2CCN(C(=N)/C(C(C)=O)=C(\C)O)CC2)cc1	-57.5%	–
CCOc1ccc(N2C(=O)c3cccnc3C2=O)cc1	-14.9%	–
O=C1C(Cc2ccccc2)NC(=S)N1c1ccccc1 (stereo not drawn)	–	3.16 µM (active)
C[C@@H](C(=O)Nc1ccc2ccccc2c1)[C@H]1C[C@]1(C)[C@H](NS(=O)(=O)c1ccc2ccccc2c1)c1ccccc1	–	0.251 µM (active)
O=C(Oc1ccccc1[N+](=O)[O-])c1cccnc1	2.69%	–
Cc1cccc(N2CC(O)=C(c3nc4ccccc4n3C)C2=N)c1	-26%	–
CCCCOc1cc(C[C@@H]2CNC(=O)N2)ccc1OC	6.71%	–
Cc1cc(C)nc(Nc2n[nH]c(COc3cccc4ccccc34)n2)n1	–	inactive
CCOC(=O)C1CCCN(C(=O)c2cc3nc(-c4ccc5c(c4)OCO5)cc(C(F)(F)F)n3n2)C1 (stereo not drawn)	–	14.1 µM (active)
O=C(NCC(c1cccnc1)N1CCOCC1)Nc1ccccc1 (stereo not drawn)	–	17.8 µM (active)
CN(C)c1ncc2nc(-c3ccc(F)cc3)c(=O)n(C3CC3)c2n1	-35.1%	–
CO[C@H]1COC(=O)C/C=C\[C@H](C)[C@@H](OC)COC(=O)[C@H](C)COC(=O)C/C=C\[C@@H]1C	9.22% [at 11.4 µM]	–
CCS(=O)(=O)N1CCCC(C(=O)NCCCOC(C)C)C1 (stereo not drawn)	-29.1%	–

Structure (SMILES)	activity, negative = inhibition	AC50
COc1ccccc1CNc1ncnc2ccc(-c3cccc(NS(C)(=O)=O)c3)cc12	–	15.8 µM (active)
C[C@@H](C(=O)Nc1ccc2ccccc2c1)[C@@H]1C[C@@]1(C)[C@@H](NC(=O)Oc1ccc(F)cc1)c1ccccc1	-43.6%	–
CC(C)N=c1scc(-c2ccco2)n1/N=C/c1ccc(O)c(O)c1	–	7.94 µM (active)
O=C(CSc1nc2ccccc2c(=O)n1Cc1ccccc1)NCc1ccco1	–	0.708 µM (active)
CN(C)CCC=C1c2ccccc2CCc2ccccc21	-32.5%	–
N#Cc1cccc(-c2cc(NCc3cccs3)ncn2)c1	–	10 µM (active)
OC[C@@H](O)CNc1ncnc2ccccc12	1.02% [at 11.4 µM]	–
O=C(Nc1ncc(Cc2ccccc2)s1)C1COc2ccccc2O1 (stereo not drawn)	-19.2%	–
Cc1nn(C(C)C(=O)Nc2sc3c(c2C#N)CCCC3)c(C)c1[N+](=O)[O-] (stereo not drawn)	–	10 µM (active)
CS(=O)(=O)N1CCC2(CCCN(c3ccncc3)C2)CC1	–	1.26 µM (active)
CCOC(=O)c1[nH]c(COC(=O)CCOc2ccccc2OC)c(C(=O)OCC)c1C	–	4.47 µM (active)
COCCNC(=O)c1ccc2c(c1)nc(C)n2-c1cc(OC)c(OC)c(OC)c1	0.165%	–
Cc1c2cccc(Sc3ccccc3)c2c2c3c(cccc13)[S+](c1ccccc1)C2 (stereo not drawn)	–	0.0631 µM (active)
CC(C)CN=C(N)N=C(N)N	-8.28% [at 11.4 µM]	–
COc1ccc(CNc2cc(-c3cccnc3)ncn2)c(OC)c1	–	inactive
O=C(c1cnccn1)N1CCC2(CC1)CCN(c1ncccn1)CC2	-1.14%	–
Cc1cc(C(=O)N/N=C/c2cccc(OC(=O)c3ccco3)c2)n[nH]1	–	25.1 µM (active)
COC(=O)c1cc(C#N)c(Oc2ccc(OC)cc2)nc1C	–	17.8 µM (active)
COc1ccccc1-c1cc(NCc2ccccc2)ncn1	–	7.94 µM (active)
O=C(NC1CCCc2ccccc21)c1ccc(=O)[nH]c1 (stereo not drawn)	-15.8%	–
CCCC(=O)Nc1cc(-c2cn3cccnc3n2)ccc1OC	-18.8%	–
CO[C@H]1C=CO[C@]2(C)Oc3c(C)c(O)c4c(O)c(c5c(c4c3C2=O)NC2(CCN(CC(C)C)CC2)N=5)=NC(=O)C(C)=CC=C[C@@H](C)[C@@H](O)[C@@H](C)[C@@H](O)[C@@H](C)[C@@H](OC(C)=O)[C@@H]1C	-33.7% [at 25.6 µM]	–
COc1cccc(Nc2ncc3nc(-c4cn(C)c5ccccc45)c(=O)n(CCC#N)c3n2)c1	-12%	–
CCOc1ccc(N(C(C)C(=O)N/N=C(\C)c2cccc(NC(=O)c3ccccc3)c2)S(C)(=O)=O)cc1 (stereo not drawn)	–	3.98 µM (active)
Cc1ccc(CS(=O)(=O)CCC(=O)N2CCOCC2)cc1	-8.97%	–
COc1cc(-c2nnc(SCC3(c4ccccc4)OCCO3)o2)cc(OC)c1OC	–	1.12 µM (active)

Structure (SMILES)	activity, negative = inhibition	AC50
CCCCNN	-44.3% [at 11.4 µM]	–
COc1ccc(CNc2ccnc(-c3cccc(NS(C)(=O)=O)c3)n2)c(OC)c1	–	15.8 µM (active)
COc1cc(C(=O)NC(=S)Nc2ccc(Cl)c(C(=O)O)c2)cc(OC)c1OC	-6.67%	–
O=C(c1ccco1)N1CCC2(CC1)CCN(c1ccc(-c3ccccc3)cc1)CC2	-2.45%	–
CS/C(N)=N/N=C/c1ccc([N+](=O)[O-])cc1	–	14.1 µM (active)
CNc1cnn(-c2ccccc2)c(=O)c1Cl	-9.49%	–
Nc1ccc(-c2ccc(Nc3cc(S(=O)(=O)O)c(N)c4c3C(=O)c3ccccc3C4=O)cc2)c(S(=O)(=O)O)c1	-36% [at 11.4 µM]	–
COc1ccc(-n2c(=O)c(-c3cccs3)nc3cnc(N4CCOCC4)nc32)cc1	-30%	–
CC(C)(Oc1ccc(Cl)cc1)C(=O)Nc1cccnc1	–	2.51 µM (active)
N[C@@H](CS(=O)O)C(=O)O	3.38%	–
COc1ncc2nc(CCc3ccccc3)c(=O)n(C3CC3)c2n1	–	15.8 µM (active)
COCC(=O)N1CCC2(CC1)CN(C(=O)Nc1ccc(OC)cc1)C2	6.33%	–
COc1cc(C(=O)NC(=S)Nc2ccc3oc(=O)ccc3c2)cc(OC)c1OC	-15%	–
CCC1(C)Cc2c(sc3nnn(CC(=O)Nc4cccc5ccccc45)c(=O)c23)CO1 (stereo not drawn)	–	15.8 µM (active)
CCOC(=O)c1[nH]c(C(=O)O)c(CCN(CC)CC)c1C	7.09%	–
CC(C)CCN1C(=O)c2ccc(-c3nc4ccccc4c(=O)o3)cc2C1=O	–	14.1 µM (active)
O=c1oc2c(CN3CCOCC3)c(O)ccc2c2ccccc12	–	14.1 µM (active)
CCCN(CCC)S(=O)(=O)c1ccc(C(=O)O)cc1	15.8% [at 25.6 µM]	–
CCCCN1CCC(COC(=O)c2cc(Cl)c(N)c3c2OCCO3)CC1	–	inactive
OCCN1CCOCCOCCN(CCO)CCN(CCO)CC1	-16.8%	–
CCOC(=O)Cn1c(-c2ccccc2)nc2ccccc2c1=O	–	7.08 µM (active)
CCOC(=O)N/N=C1/C[C@@H](O)[C@@H](O)[C@@H]2[C@@H]3C(=O)N(C(C)(C)C)C(=O)[C@H]3CC[C@@H]12	-19.4% [at 11.4 µM]	–
CNCC[C@H](Oc1ccccc1OC)c1ccccc1	–	inactive
CC(C)OC(=O)CN1CCN(C2c3ccccc3-c3ccccc32)CC1	–	7.08 µM (active)
CC(=O)N1CCC2(CC1)CCN(C(=O)Nc1cccc(F)c1)CC2	-4.74%	–
